Experimental data: PubChem BioAssay
Results filed as inconclusive are left out. Activity calls are given as the source filed them.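 How the source made its calls, unless noted: active means normalized viability below 100% at a tested concentration; inactive means the rest.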

Legend:
[1] = growth inhibition of DIPG glioma cells, dose response, cell-based, SU-DIPG-XVII, MIPE5.0, CellTiter-Glo, qHTS (AID 1347060; cut-off not given, nearly all actives have AC50 up to about 26 µM;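 on AC50: cells exposed to compound for 48 hours before viability readout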); settings: SU-DIPG-XVII viability, CellTiter-Glo ATP luminescence
[2] = growth inhibition of DIPG glioma cells, dose response, cell-based, SU-DIPG-XIII, MIPE4.0, CellTiter-Glo, qHTS (AID 1347061; cut-off not given, nearly all actives have AC50 up to about 37 µM;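 further: cells exposed to compound for 48 hours before readout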); settings: SU-DIPG-XIII viability, CellTiter-Glo ATP luminescence
[3] = growth inhibition of DIPG glioma cells, dose response, cell-based, JHH-DIPG-1, MIPE4.0, CellTiter-Glo, qHTS (AID 1347062; cut-off not given, nearly all actives have AC50 up to about 27 µM;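 on AC50: cells exposed to compound for two days before readout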); settings: JHH-DIPG-1 viability, CellTiter-Glo ATP luminescence
[4] = growth inhibition of DIPG glioma cells, dose response, cell-based, SU-DIPG-IV, MIPE4.0, CellTiter-Glo, qHTS (AID 1347063; cut-off not given, nearly all actives have AC50 up to about 30 µM;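 further: compound exposure lasted 48 hours before the viability readout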); settings: SU-DIPG-IV viability, CellTiter-Glo ATP luminescence
[5] = growth inhibition of DIPG glioma cells, dose response, cell-based, SU-DIPG-XIII, MIPE5.0, CellTiter-Glo, qHTS (AID 1347064; cut-off not given, nearly all actives have AC50 up to about 23 µM;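 on AC50: cells exposed to compound for 48 hours before the viability read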); settings: SU-DIPG-XIII viability, CellTiter-Glo ATP luminescence
[6] = viability loss in pontine glioma line – cell-based, SU-DIPG-XXV, MIPE5.0, CellTiter-Glo, qHTS, dose response (AID 1347065; cut-off not given, nearly all actives have AC50 up to about 26 µM;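 further: cells exposed to compound for 48 hours before ATP readout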); settings: CellTiter-Glo ATP luminescence
[7] = SU-DIPG-VI glioma cell viability, MIPE4.0 library, CellTiter-Glo luminescence, qHTS (AID 1347066; cut-off not given, nearly all actives have AC50 up to about 30 µM;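 further: cells exposed to compound for 48 hours before readout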); settings: CellTiter-Glo ATP luminescence
[8] = JHH-DIPG-1 glioma cell viability, MIPE5.0 library, CellTiter-Glo luminescence, qHTS (AID 1347067; cut-off not given, nearly all actives have AC50 up to about 26 µM;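 further: cells exposed to compound for 48 hours before readout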); settings: JHH-DIPG-1 glioma viability, CellTiter-Glo ATP luminescence
[9] = SU-DIPG-XXV glioma cell viability, MIPE5.0 library, qHTS (AID 1347068; cut-off not given, nearly all actives have IC50 up to about 30 µM;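 on IC50: cells exposed to compound for 48 hours before viability readout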)
[10] = liver-stage malaria parasite growth inhibition, primary screen, cell-based, HepG2, luciferase luminescence, HepG2 viability (AID 624349; in the data active means parasite load remaining mostly below about 12%, no sharp cut-off; inactive means mostly above about 10%;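 further: 100% = mean of DMSO negative control wells on the same plate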); settings: P. berghei liver stage in HepG2, luciferase luminescence, concentration not given here; parasite load remaining: stronger effect = lower value; viability: measured here: HepG2 viability without parasites
[11] = system: Aerobactin synthetase IucA (Klebsiella pneumoniae); experiment: IucA aerobactin synthetase inhibitors, biochemical, Tocris library, absorbance (AID 1345561; call rule not given here;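 further: 100% = enzyme without compound and 0% = no enzyme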); settings: purified IucA enzyme assay, absorbance (OD) read-out; stronger effect = lower value;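 tested at 8 µM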
[12] = sensitizers of A549 cells to miR-34 induction, primary screen, imaging, A549 dox-inducible miR-34, nuclei and caspase counts (AID 1347080;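 active means compounds whose cell count with miR-34 switched on is under 0.7 times the count with it off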); settings: A549 miR-34 inducible, Hoechst nuclei count, 48 h
[13] = viability rescue of complex I mutant cybrids, primary screen, cell-based, galactose medium, ATP luminescence (AID 1645843;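 active means z-score of at least 1.8 in each of two replicates, scored against plate mean and spread of sample wells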;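 further: positive z means more ATP and so rescue of galactose-driven cybrid death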); settings: complex I mutant cybrid cells, 72 h, stronger effect = higher value
[14] = modifiers of HSF1 nuclear foci, imaging, Selleck Cancer Library (AID 1347162; in the data active means plate-normalised HSF1 focus index below about 0.46); settings: human cells, at 10 µM; SSMD: measured here: HSF1 foci SSMD mean; cell count: measured here: cell number; plate-normalised HSF1 focus index: stronger effect = lower value
[15] = survival rescue of mitochondrial mutant cells in low glucose, primary screen, MELAS cybrids, Rieske KO mouse fibroblasts, CellTiter-Glo (AID 1508586;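 active means mean z-score across replicates of 1.96 or higher in either the MELAS or the Rieske mutant cell line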;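 further: z relative to plate mean and SD of compound and empty wells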)
[16] = ovarian cancer cell viability with rucaparib, profiling panel, oncology-focused library, rucaparib conditional (AID 1508598); settings: patient-derived ovarian cancer cells, CellTiter-Glo viability, 144 h, stronger effect = lower value
[17] = stronger effect = lower value, cell number ratio, induced over uninduced
[18] = measured here: relative caspase fold change +Dox/-Dox
[19] = measured here: total cells with miR-34 induction, stronger effect = lower value
[20] = measured here: total cells without miR-34 induction

COc1cc2c(Oc3ccc(-c4cnc(Nc5ccc(F)cc5)n(C)c4=O)cc3F)ccnc2cc1OCCCN1CCOCC1
active: AC50 [1] 3.32 µM | AC50 [2] 14.8 µM | AC50 [3] 18.7 µM | AC50 [4] 16.6 µM | AC50 [5] 3.72 µM | AC50 [6] 2.09 µM | AC50 [7] 9.35 µM | AC50 [8] 9.34 µM | IC50 [9] 6.61 µM

CCOc1cc2c(c(F)c1OCC)C(=N)N(CC(=O)c1cc(N3CCOCC3)c(OC)c(C(C)(C)C)c1)C2
active: AC50 [1] 26.3 µM | AC50 [2] 2.35 µM | AC50 [3] 23.5 µM | AC50 [4] 16.6 µM | AC50 [5] 29.5 µM | AC50 [6] 23.5 µM | AC50 [7] 16.6 µM | AC50 [8] 20.9 µM

O=C(c1ccc(F)c(F)c1Nc1ccc(I)cc1F)N1CC(O)([C@@H]2CCCCN2)C1
active: AC50 [1] 0.332 µM | AC50 [2] 0.418 µM | AC50 [3] 0.332 µM | AC50 [4] 5.9 µM | AC50 [5] 0.372 µM | AC50 [6] 0.525 µM

N#CNC(=NCCCCCCOc1ccc(Cl)cc1)Nc1ccncc1
active: AC50 [1] 0.0295 µM | AC50 [2] 0.00469 µM | AC50 [3] 0.00132 µM | AC50 [4] 0.00469 µM | AC50 [5] 0.00833 µM | AC50 [6] 0.0132 µM | AC50 [7] 0.00526 µM | AC50 [8] 0.0148 µM

CC[C@@H](C)[C@H](NC(=O)[C@H](CC1CCCCC1)NC(=O)c1ccno1)C(=O)N1CCC2(CCc3ccccc32)CC1
active: AC50 [6] 11.8 µM
inactive: outcome [1] | outcome [2] | outcome [3] | outcome [4] | outcome [5] | outcome [7] | outcome [8] | outcome [9]

CC(C)(C)C[C@H]1N[C@@H](C(=O)NC2CCC(O)CC2)[C@H](c2cccc(Cl)c2F)[C@@]12C(=O)Nc1cc(Cl)ccc12 (some centres not stated)
active: AC50 [1] 23.5 µM

c1ccc(-c2n[nH]c3c2oc2ccccc23)cc1
7320: cell count [12, 20]
1.09: fold change [12, 18]
103%: viability [10]
6520: cell count [12, 19]
inactive: parasite load remaining [10] 24.1% | remaining activity [11] 98.7% | fold change [12, 17] 0.891 | z-score [13] 0.045

O=C1NC(=O)c2cc(Nc3ccc(F)cc3)c(Nc3ccc(F)cc3)cc21
70.7%: viability [10]
2570: cell count [12, 20]
inactive: parasite load remaining [10] 41.4% | remaining activity [11] 103% | fold change [12, 17] 1.25 | z-score [13] -0.645
0.934: fold change [12, 18]
3220: cell count [12, 19]

C=CC(=O)N1CCc2ccc(-n3c(=O)ccc4cnc5ccc(-c6cnn(C)c6)cc5c43)cc21
active: AC50 [1] 0.229 µM | AC50 [2] 8.33 µM | AC50 [3] 7.43 µM | AC50 [4] 2.35 µM | AC50 [5] 0.0723 µM | AC50 [6] 0.144 µM | AC50 [7] 3.72 µM | AC50 [8] 1.15 µM

NS(=O)(=O)c1ccc(NC(=S)N2CCN(C/C=C/c3ccccc3)CC2)cc1
inactive: outcome [1]

NCC(=O)Nc1cncc(-c2nn3c(=O)cc(N4CCNCC4)nc3s2)c1
inactive: outcome [1]

CC(C)S(=O)(=O)c1ccc2nccc(Nc3ccc4scnc4c3)c2c1
active: AC50 [1] 16.6 µM

O=c1cc(N2CCNCC2)oc2c(-c3ccccc3)cccc12
inactive: parasite load remaining [10] 25.4% | remaining activity [11] 83.1% | fold change [12, 17] 0.968 | z-score [13] 1.52
7780: cell count [12, 19]
90.4%: viability [10]
8040: cell count [12, 20]
1.21: fold change [12, 18]

CN(C)C(=O)n1nnnc1Cc1ccc(-c2ccccc2)cc1
1.05: fold change [12, 18]
1840: cell count [12, 19]
inactive: remaining activity [11] 82% | fold change [12, 17] 1.31 | z-score [13] -0.57
1400: cell count [12, 20]

CCOC(=O)C12CC1/C(=N\O)c1ccccc1O2 (configuration not stated)
9220: cell count [12, 20]
8510: cell count [12, 19]
inactive: remaining activity [11] 109% | fold change [12, 17] 0.923 | z-score [13] -0.07
1.17: fold change [12, 18]

C[C@@H](Oc1ccc2[nH]nc(/C=C/c3cnn(CCO)c3)c2c1)c1c(Cl)cncc1Cl
active: AC50 [1] 0.0295 µM | AC50 [2] 0.418 µM | AC50 [3] 20.9 µM | AC50 [4] 5.9 µM | AC50 [5] 0.0148 µM | AC50 [6] 0.0105 µM | AC50 [7] 16.6 µM | AC50 [8] 0.468 µM | IC50 [9] 2.09 µM

CN1CCC(CNc2ccc3ncc(-c4cccc(OC(F)(F)F)c4)n3n2)CC1
7290: cell count [14]
5020: cell count [12, 20]
4380: cell count [12, 19]
active: AC50 [1] 8.33 µM | AC50 [2] 18.7 µM | AC50 [3] 13.2 µM | AC50 [4] 18.7 µM | AC50 [5] 10.5 µM | AC50 [6] 5.25 µM | AC50 [7] 20.9 µM | AC50 [8] 2.63 µM | IC50 [9] 23.5 µM | viability ([16]; at 0.000305 µM, OCI-P5x cells, with rucaparib 20 µM, 100% = cells with rucaparib alone) 97.3% | viability ([16]; at 0.000305 µM, OCI-P5x cells, without rucaparib) 92.4% | viability ([16]; at 0.00122 µM, OCI-P5x cells, without rucaparib) 94.8% | viability ([16]; at 0.00488 µM, OCI-P5x cells, with rucaparib 20 µM, 100% = cells with rucaparib alone) 96.7% | viability ([16]; at 0.00488 µM, OCI-P5x cells, without rucaparib) 87.9% | viability ([16]; at 0.0195 µM, OCI-P5x cells, with rucaparib 20 µM, 100% = cells with rucaparib alone) 99.2% | viability ([16]; at 0.0195 µM, OCI-P5x cells, without rucaparib) 88% | viability ([16]; at 0.0781 µM, OCI-P5x cells, with rucaparib 20 µM, 100% = cells with rucaparib alone) 93.6% | viability ([16]; at 0.0781 µM, OCI-P5x cells, without rucaparib) 82.1% | viability ([16]; at 0.313 µM, OCI-P5x cells, with rucaparib 20 µM, 100% = cells with rucaparib alone) 89.6% | viability ([16]; at 0.313 µM, OCI-P5x cells, without rucaparib) 80.8% | viability ([16]; at 1.25 µM, OCI-C5x cells, without rucaparib) 98% | viability ([16]; at 1.25 µM, OCI-P5x cells, with rucaparib 20 µM, 100% = cells with rucaparib alone) 82.6% | viability ([16]; at 1.25 µM, OCI-P5x cells, without rucaparib) 70.9% | viability ([16]; at 5 µM, OCI-P5x cells, with rucaparib 20 µM, 100% = cells with rucaparib alone) 50.5% | viability ([16]; at 5 µM, OCI-P5x cells, without rucaparib) 46.6%
0.583: fold change [12, 18]
inactive: fold change [12, 17] 0.872 | plate-normalised HSF1 focus index [14] 1.1 | z-score ([15]; MELAS cybrid survival, CellTiter-Glo 48 h, stronger effect = higher value) -0.102 | viability ([16]; at 0.000305 µM, OCI-C5x cells, with rucaparib 10 µM, 100% = cells with rucaparib alone) 112% | viability ([16]; at 0.000305 µM, OCI-C5x cells, without rucaparib) 115% | viability ([16]; at 0.00122 µM, OCI-C5x cells, with rucaparib 10 µM, 100% = cells with rucaparib alone) 110% | viability ([16]; at 0.00122 µM, OCI-C5x cells, without rucaparib) 113% | viability ([16]; at 0.00122 µM, OCI-P5x cells, with rucaparib 20 µM, 100% = cells with rucaparib alone) 100% | viability ([16]; at 0.00488 µM, OCI-C5x cells, with rucaparib 10 µM, 100% = cells with rucaparib alone) 106% | viability ([16]; at 0.00488 µM, OCI-C5x cells, without rucaparib) 106% | viability ([16]; at 0.0195 µM, OCI-C5x cells, with rucaparib 10 µM, 100% = cells with rucaparib alone) 110% | viability ([16]; at 0.0195 µM, OCI-C5x cells, without rucaparib) 114% | viability ([16]; at 0.0781 µM, OCI-C5x cells, with rucaparib 10 µM, 100% = cells with rucaparib alone) 107% | viability ([16]; at 0.0781 µM, OCI-C5x cells, without rucaparib) 109% | viability ([16]; at 0.313 µM, OCI-C5x cells, with rucaparib 10 µM, 100% = cells with rucaparib alone) 110% | viability ([16]; at 0.313 µM, OCI-C5x cells, without rucaparib) 104% | viability ([16]; at 1.25 µM, OCI-C5x cells, with rucaparib 10 µM, 100% = cells with rucaparib alone) 130% | viability ([16]; at 5 µM, OCI-C5x cells, with rucaparib 10 µM, 100% = cells with rucaparib alone) 123% | viability ([16]; at 5 µM, OCI-C5x cells, without rucaparib) 115%
-1.76: z-score ([15]; Rieske KO mouse fibroblast survival, CellTiter-Glo 72 h)
1.66: SSMD [14]
